Bioassay records: PubChem, several laboratories
Most compounds without a hit are left out; they make up all but 27% or so of the library.
CYP2C9 inhib: blockers of cytochrome P450 2C9 activity – biochemical, luminescence, ADME assay, primary screen | AID 777, 2007 | inhibition, % at 5 µM | CYP2C9 Supersomes, luciferin-H conversion | P11712 | 20% of 96,000 active;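 active means blocking of liver enzyme CYP2C9 beyond about 50% at 5 µM, limit read from the data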
CYP2C19 inhib: blockers of cytochrome P450 2C19 activity – biochemical, luminescence, ADME assay, primary screen; P33261; CYP2C19 Supersomes, luciferin-H EGE luminescence, 30 min; AID 778, 2007; 21% of 96,000 active; inhibition, % at 5 µM;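 active means CYP2C19 inhibition above a set limit at 5 µM in the primary screen, cut at about 50% in these data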
CYP2C9 activ: human CYP2C9 activators, primary screen, biochemical, luminescence; recombinant CYP2C9, luciferin-H conversion; hits give high values; factor 1 = untreated enzyme, 0 = blocked; activation factor at 5 µM; 1.4% of 96,000 active; AID 1024, 2008;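 active means activation factor of 2 or more for CYP2C9 at a 5 µM dose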
sEH inhibitor: soluble epoxide hydrolase inhibitors, primary screen, biochemical, human sEH. recombinant human sEH enzymatic activity assay. inhibition, % at 2 µM. 0.34% of 91,000 active. AID 707, 2007; in the data active means inhibition above about 80%
Target sequence (P34913 whole entry, looked up): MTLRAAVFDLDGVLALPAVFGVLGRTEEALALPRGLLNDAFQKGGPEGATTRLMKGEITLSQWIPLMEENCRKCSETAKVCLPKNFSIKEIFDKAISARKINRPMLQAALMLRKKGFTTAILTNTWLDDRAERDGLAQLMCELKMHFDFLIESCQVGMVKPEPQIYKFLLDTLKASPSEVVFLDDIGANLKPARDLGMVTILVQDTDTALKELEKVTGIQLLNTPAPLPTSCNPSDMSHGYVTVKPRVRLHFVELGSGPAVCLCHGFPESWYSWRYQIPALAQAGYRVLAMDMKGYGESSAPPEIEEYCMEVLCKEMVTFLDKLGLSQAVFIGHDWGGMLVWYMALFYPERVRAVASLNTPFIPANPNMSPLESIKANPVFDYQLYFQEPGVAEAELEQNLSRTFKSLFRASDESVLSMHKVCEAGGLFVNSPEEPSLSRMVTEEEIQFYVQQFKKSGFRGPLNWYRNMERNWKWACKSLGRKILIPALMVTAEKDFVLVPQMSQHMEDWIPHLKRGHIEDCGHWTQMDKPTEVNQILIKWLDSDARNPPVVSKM
sEH act: soluble epoxide hydrolase activators, primary screen, biochemical, human sEH | Bifunctional epoxide hydrolase 2 (Homo sapiens), P34913 | purified human sEH enzymatic activity, activator screen | activation, % at 2 µM | 0.04% of 91,000 active; in the data active means activation above about 37%
CYP2C19 act: human CYP2C19 activators, primary screen, biochemical, luminescence; Cytochrome P450 2C19 (Homo sapiens), P33261; recombinant CYP2C19, luciferin-H EGE luminescence; hits give high values; 0 = fully inhibited enzyme, 1 = untreated enzyme; activation factor at 5 µM; 96,000 tested, under 10 active;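 active means activation factor of at least 2 at 5 µM in the primary screen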
Each line names hits and unclear results; the compound was inactive in the other large screens.

CC(NC(=O)C1CCCN(S(=O)(=O)c2cccs2)C1)c1ccccc1 (stereo unspecified)	CYP2C9 inhib 95, CYP2C19 inhib 59
S=C(Nc1ccccc1)N1CCn2c1nc1ccccc12	none
Cc1ccc(S(=O)(=O)N2CCCN(S(=O)(=O)c3ccc4ccccc4c3)CC2)cc1	none (no result: CYP2C9 inhib, CYP2C19 inhib, CYP2C9 activ, CYP2C19 act)
CCC(=O)Nc1cccc(C(=O)/C=C/c2ccccc2)c1	CYP2C19 inhib 60, CYP2C9 activ 2
Cc1ccc(S(=O)(=O)N2CCN(C(=O)COc3ccc(-c4nnco4)cc3)CC2)cc1	none (no result: sEH inhibitor, sEH act)
O=C(Nc1cc(Cl)ccc1Cl)c1ccc(OC(=O)c2ccco2)cc1	none
CC(C)OC(=O)c1nn2c(C(F)(F)F)cc(-c3ccc(Br)o3)nc2c1Br	none
O=C(NCCc1cn2ccccc2n1)C1CCCCC1	none
Cc1ccc(S(=O)(=O)c2c(N)n(CCN3CCOCC3)c3nc4ccccc4nc23)cc1C	CYP2C19 inhib 72
COc1ccc(-n2c(Cc3cccs3)nnc2SCC(=O)Nc2ccc3c(c2)OCCO3)cc1	CYP2C9 inhib 61, CYP2C19 inhib 56
OCCN(Cc1ccccc1)Cc1cccc(Cl)c1Cl	CYP2C9 inhib 76, CYP2C19 inhib 93
Nc1cc(C(=O)OCC(=O)N2CCCC2)ccc1Cl	none (no result: sEH inhibitor, sEH act)
CCCn1c(SCC(=O)Nc2ccc3c(c2)OCO3)nc2c1c(=O)n(C)c(=O)n2C	none (no result: sEH inhibitor, sEH act)
CCCCC(=O)NCCc1cc2c(C)ccc(C)c2[nH]c1=O	none (no result: CYP2C9 inhib, CYP2C19 inhib, CYP2C9 activ, CYP2C19 act)
CCOc1ccc(-c2nc(-c3ccncc3)no2)cc1OCC	CYP2C9 inhib 63
COc1ccc(-c2c(-c3ccc(O)cc3O)n[nH]c2C)cc1OC	CYP2C9 inhib 92, CYP2C19 inhib 100
COc1ccc(CCC(C)NC2C3CC4CC(C3)CC2C4)cc1 (stereo unspecified)	none
Cc1c(Br)cc(C(=O)NCCCN2CCOCC2)c(C)c1C	none
Cc1cc(C)c(C(=O)C2OC(=O)C(C)(C)C(=O)C2(C)C)c(C)c1 (stereo unspecified)	CYP2C9 inhib 89.5, CYP2C19 inhib 91.9
N#CCn1c(C2CCCCC2)nc2ccccc2c1=O	CYP2C9 inhib 65.1, CYP2C19 inhib 70.2 (no result: sEH inhibitor, sEH act)
O=C1CN(C(=O)c2ccccc2F)c2ccccc2N1	none
Cc1ccccc1CSCC(=O)c1c(N)n(C)c(=O)n(C)c1=O	CYP2C9 inhib 58, CYP2C19 inhib 99
COc1ccccc1NC(=O)CN(C)S(=O)(=O)c1cc(C)ccc1OC	CYP2C9 inhib 63.1, CYP2C19 inhib 93.8
O=C(CSc1nc2ccccc2n1Cc1ccccc1)N/N=C/c1ccco1	CYP2C19 inhib 56
Brc1ccccc1-c1nnc(CSc2nnc3sc4ccccc4n23)o1	CYP2C19 inhib 79.3 (no result: sEH inhibitor, sEH act)
COc1cc(C(=O)Sc2ccc(C)cc2)cc(OC)c1OC	none
CCOC(=O)c1cccc(NC(=O)N[C@@H](C)C(=O)OC)c1	none
N#Cc1ccc(N=c2ssnc2Cl)cc1	CYP2C9 inhib 97
CC(=O)N1CN(S(=O)(=O)c2ccc(C)cc2)CC1C (stereo unspecified)	none
CCOc1cc2c(cc1C(C)(C)C)NC(=O)CS2	none
Cc1cccc(N(C)C(=O)c2cc3cc4ccc(C)cc4nc3o2)c1	CYP2C19 inhib 70
COc1cc(C(=O)Oc2ccccc2)ccc1OCc1c(C)noc1C	none
COc1ccc(-c2noc(C3CCCN(C(=O)c4ccccc4OC)C3)n2)cc1OC (stereo unspecified)	none
O=C(Nc1nc(=O)n(C(=O)C2CC2)s1)c1ccccc1	CYP2C9 inhib 80
CC(=O)Nc1ccc(N2C(C(C)=O)=NN(c3ccc(Cl)cc3)C2c2sccc2C)cc1 (stereo unspecified)	none (no result: CYP2C9 inhib, CYP2C19 inhib, CYP2C9 activ, CYP2C19 act)
Cn1c(COc2ccc3ccccc3c2)nnc1SCC(=O)OC1CCCCC1	none (no result: CYP2C9 inhib, CYP2C19 inhib, CYP2C9 activ, CYP2C19 act)
Cc1ccc(C23OC(=O)C(C)(C)C2OC(=O)C3(C)C)cc1 (stereo unspecified)	none
CCOC(=O)c1cc(C)n(S(=O)(=O)c2ccc(C)cc2)c1C	none
Cc1ccc(SCC(=O)NCc2ccco2)cc1	none (no result: CYP2C9 inhib, CYP2C19 inhib, CYP2C9 activ, CYP2C19 act)
Cc1cc(NC(=O)CSc2nc(C3CC3)nc3sc(C)c(C)c23)no1	CYP2C9 inhib 63
O=C(Nn1cnnc1)C(c1ccccc1)c1ccccc1	none (no result: sEH inhibitor, sEH act)
COc1ccccc1NC(=O)CSC(N)=O	none
O=C(O)c1ccccc1C(=O)Nc1nccs1	none
Cc1nc(SCC(=O)c2ccccc2)c(C#N)c(-c2ccco2)c1C(=O)NCc1ccco1	CYP2C9 inhib 79.1 (no result: sEH inhibitor, sEH act)
CCOc1cccc2sc(NC(=O)c3ccc(Br)s3)nc12	none (no result: sEH inhibitor, sEH act)
CCCCCc1ccc(CC(=O)Nn2c(C)nc3ccccc3c2=O)cc1	CYP2C9 inhib 94.6, CYP2C19 inhib 59.8
COc1ccc(CSc2nnc(C)n2N)cc1Br	none
COCCNC(=O)C(C)N(c1ccc(Oc2ccccc2)cc1)S(C)(=O)=O (stereo unspecified)	CYP2C19 inhib 52.7
CCN(CC(=O)Nc1ccc([N+](=O)[O-])cc1OC)c1ccccc1	CYP2C9 inhib 78, CYP2C19 inhib 53
CNC(=O)C1CC(=O)N(c2ccc(C)cc2)C1 (stereo unspecified)	none
Cc1ccc(C)c(NC(=O)C(C)CC2COCCO2)c1 (stereo unspecified)	none
O=C(Nc1ccc2c(c1)OCO2)c1noc2c1CCCCC2	CYP2C9 inhib 89
Cc1ccc(NCc2nnc(SCC(=O)Nc3ncc(C)s3)n2Cc2ccco2)c(C)c1	none (no result: sEH inhibitor, sEH act)
COC(=O)C1=C(C)N(c2ccc(OC)c(OC)c2)C(=O)C1	CYP2C9 inhib 74 (no result: sEH inhibitor, sEH act)
COc1nc(C)ccc1-c1noc(-c2ccncc2)n1	none (no result: CYP2C9 inhib, CYP2C19 inhib, CYP2C9 activ, CYP2C19 act)
Cc1c(Cc2ccccc2)c(=O)oc2c(C)c(OCc3nn[nH]n3)ccc12	CYP2C9 inhib 81.3
Cc1cc(/C=C(/C#N)c2cccc(F)c2)c(C)n1-c1cccnc1	CYP2C9 inhib 98.9, CYP2C19 inhib 89.2 (no result: sEH inhibitor, sEH act)
CSc1ccc(C2C3(C#N)C(N)=NC4(OCCO4)C23C#N)cc1 (stereo unspecified)	none
Cc1c(=O)n(OCc2ccccc2F)c2ccccc2[n+]1[O-]	none
CCn1c(O)c(C=NCCN2CCOCC2)sc1=S	none
COC(=O)C(Cc1cnc[nH]1)NC(=O)C1CCC(=O)N1 (stereo unspecified)	none
